Measured values as given in PubChem BioAssay AID1159580 (chemical genetic matrix, 2015).
Among all 5,500 compounds or so, about 2,000 (36%) were called active. Another 18% or so got no clear call; they are omitted. No stated cut-off is given here; in the data, active means normalized growth mostly below about 0.91 (no sharp cut-off); inconclusive means no clear call, values can overlap the other calls; inactive means mostly above about 0.92. The list shows a part of the results.

Test: chemical genetic growth profiling, strain panel (AID 1159580);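 further: tested at 20 µM; growth read once vehicle control cultures reached saturation at 30 °C; 1 = growth at the plate median or of vehicle wells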
Details: growth OD
[1] = S. cerevisiae deletion strains, locus YAL013W, strain DEP1, stronger effect = lower value
[2] = S. cerevisiae deletion strains, locus YBR229C, strain ROT2, stronger effect = lower value
[3] = S. cerevisiae deletion strains, locus YCL061C, strain MRC1, stronger effect = lower value
[4] = S. cerevisiae deletion strains, locus YDL101C, strain DUN1, stronger effect = lower value
[5] = S. cerevisiae deletion strains, locus YDR150W, strain NUM1, stronger effect = lower value
[6] = S. cerevisiae deletion strains, locus YEL061C, strain CIN8, stronger effect = lower value
[7] = S. cerevisiae deletion strains, locus YGR078C, strain PAC10, stronger effect = lower value
[8] = S. cerevisiae deletion strains, locus YHR030C, strain SLT2, stronger effect = lower value
[9] = S. cerevisiae deletion strains, locus YHR087W, strain rtc3, stronger effect = lower value
[10] = S. cerevisiae deletion strains, locus YJL187C, strain SWE1, stronger effect = lower value
[11] = S. cerevisiae deletion strains, locus YJR043C, strain POL32, stronger effect = lower value
[12] = S. cerevisiae deletion strains, locus YJR075W, strain HOC1, stronger effect = lower value
[13] = S. cerevisiae deletion strains, locus YLR039C, strain RIC1, stronger effect = lower value
[14] = S. cerevisiae deletion strains, locus YLR058C, strain SHM2 (second series), stronger effect = lower value
[15] = S. cerevisiae deletion strains, locus YLR085C, strain ARP6, stronger effect = lower value
[16] = S. cerevisiae deletion strains, locus YLR262C, strain YPT6, stronger effect = lower value
[17] = S. cerevisiae deletion strains, locus YML094W, strain GIM5, stronger effect = lower value
[18] = S. cerevisiae deletion strains, locus YMR219W, strain ESC1, stronger effect = lower value
[19] = S. cerevisiae deletion strains, locus YMR263W, strain SAP30, stronger effect = lower value
[20] = S. cerevisiae deletion strains, locus YNL153C, strain GIM3, stronger effect = lower value
[21] = S. cerevisiae deletion strains, locus YNL298W, strain CLA4 (second series), stronger effect = lower value
[22] = S. cerevisiae deletion strains, locus YNL322C, strain KRE1, stronger effect = lower value
[23] = S. cerevisiae deletion strains, locus YNR030W, strain Alg12, stronger effect = lower value
[24] = S. cerevisiae deletion strains, locus YOL006C, strain TOP1, stronger effect = lower value
[25] = S. cerevisiae deletion strains, locus YPL055C, strain LGE1, stronger effect = lower value
[26] = S. cerevisiae deletion strains, locus YPL241C, strain CIN2, stronger effect = lower value
[27] = S. cerevisiae deletion strains, locus YPR135W, strain CTF4, stronger effect = lower value
[28] = S. cerevisiae strains, strain wild type, stronger effect = lower value

Measured: normalized growth

N#CCCN(CC1CCCO1)C(=S)Nc1cc(C(F)(F)F)cc(C(F)(F)F)c1 (stereo not given)
active: [23] 0.829 | [26] 0.797
inactive: [1] 1.01 | [2] 0.965 | [3] 0.994 | [4] 0.991 | S. cerevisiae deletion strains, locus YDL134C, strain PPH21, stronger effect = lower value 0.95 | [5] 0.953 | [6] 0.982 | [7] 0.985 | [8] 0.882 | [9] 0.979 | [10] 1 | [11] 0.938 | [12] 0.918 | S. cerevisiae deletion strains, locus YKL190W, strain CNB1, stronger effect = lower value 1.02 | [13] 0.86 | [14] 1.01 | [15] 0.85 | [16] 0.908 | [17] 0.888 | [18] 0.996 | [19] 0.978 | [20] 1 | [21] 0.985 | [22] 1 | [24] 0.903 | [25] 0.866 | [27] 0.827 | [28] 1.02

O=C(NCc1ccc(Cl)c(Cl)c1)c1cccnc1OCC(F)(F)F
inactive: S. cerevisiae deletion strains, locus YAR019C, strain CDC15, stronger effect = lower value 0.956 | S. cerevisiae deletion strains, locus YBL105C, strain PKC1, stronger effect = lower value 0.951 | S. cerevisiae deletion strains, locus YBR135W, strain CKS1, stronger effect = lower value 0.947 | S. cerevisiae deletion strains, locus YBR136W, strain MEC1, stronger effect = lower value 0.97 | S. cerevisiae deletion strains, locus YBR160W, strain CDC28, stronger effect = lower value 0.961 | S. cerevisiae deletion strains, locus YDL017W, strain CDC7, stronger effect = lower value 0.955 | S. cerevisiae deletion strains, locus YDL028C, strain MPS1, stronger effect = lower value 0.97 | [4] 0.958 | S. cerevisiae deletion strains, locus YDL108W, strain KIN28, stronger effect = lower value 0.947 | S. cerevisiae deletion strains, locus YDL132W, strain cdc53, stronger effect = lower value 0.952 | S. cerevisiae deletion strains, locus YDL214C, strain PRR2, stronger effect = lower value 0.971 | S. cerevisiae deletion strains, locus YDR052C, strain DBF4, stronger effect = lower value 0.971 | S. cerevisiae deletion strains, locus YDR054C, strain cdc34, stronger effect = lower value 0.958 | S. cerevisiae deletion strains, locus YDR226W, strain ADK1, stronger effect = lower value 0.967 | S. cerevisiae deletion strains, locus YDR477W, strain SNF1, stronger effect = lower value 0.974 | S. cerevisiae deletion strains, locus YER123W, strain YCK3, stronger effect = lower value 0.949 | S. cerevisiae deletion strains, locus YER133W, strain GLC7, stronger effect = lower value 0.961 | S. cerevisiae deletion strains, locus YFL009W, strain cdc4, stronger effect = lower value 0.966 | S. cerevisiae deletion strains, locus YFL029C, strain CAK1, stronger effect = lower value 0.955 | S. cerevisiae deletion strains, locus YFR003C, strain YPI1, stronger effect = lower value 0.949 | S. cerevisiae deletion strains, locus YFR019W, strain FAB1, stronger effect = lower value 0.97 | S. cerevisiae deletion strains, locus YFR028C, strain CDC14, stronger effect = lower value 0.947 | S. cerevisiae deletion strains, locus YGR040W, strain KSS1, stronger effect = lower value 0.965 | S. cerevisiae deletion strains, locus YGR052W, strain FMP48, stronger effect = lower value 1.02 | S. cerevisiae deletion strains, locus YGR092W, strain DBF2, stronger effect = lower value 0.932 | [8] 1.04 | S. cerevisiae deletion strains, locus YHR079C, strain IRE1, stronger effect = lower value 1.03 | S. cerevisiae deletion strains, locus YHR082C, strain KSP1, stronger effect = lower value 1.06 | S. cerevisiae deletion strains, locus YHR205W, strain SCH9, stronger effect = lower value 0.95 | S. cerevisiae deletion strains, locus YIL147C, strain SLN1, stronger effect = lower value 0.958 | S. cerevisiae deletion strains, locus YJL095W, strain BCK1, stronger effect = lower value 1.02 | S. cerevisiae deletion strains, locus YJL128C, strain PBS2, stronger effect = lower value 0.9 | S. cerevisiae deletion strains, locus YJL157C, strain FAR1, stronger effect = lower value 0.973 | S. cerevisiae deletion strains, locus YJR016C, strain ILV3, stronger effect = lower value 0.965 | S. cerevisiae deletion strains, locus YJR066W, strain TOR1 (second series), stronger effect = lower value 0.972 | S. cerevisiae deletion strains, locus YJR066W, strain TOR1, stronger effect = lower value 1.07 | S. cerevisiae deletion strains, locus YKL048C, strain ELM1, stronger effect = lower value 0.951 | S. cerevisiae deletion strains, locus YKL067W, strain YNK1, stronger effect = lower value 0.955 | S. cerevisiae deletion strains, locus YKL101W, strain HSL1, stronger effect = lower value 0.968 | S. cerevisiae deletion strains, locus YKL193C, strain SDS22, stronger effect = lower value 0.951 | S. cerevisiae deletion strains, locus YKL203C, strain TOR2, stronger effect = lower value 1.04 | S. cerevisiae deletion strains, locus YLR113W, strain HOG1, stronger effect = lower value 0.891 | S. cerevisiae deletion strains, locus YLR133W, strain CKI1, stronger effect = lower value 0.965 | S. cerevisiae deletion strains, locus YLR403W, strain SFP1, stronger effect = lower value 0.978 | S. cerevisiae deletion strains, locus YML070W, strain DAK1, stronger effect = lower value 0.944 | S. cerevisiae deletion strains, locus YMR001C, strain CDC5, stronger effect = lower value 0.937 | S. cerevisiae deletion strains, locus YMR205C, strain PFK2 (second series), stronger effect = lower value 0.958 | S. cerevisiae deletion strains, locus YMR277W, strain FCP1, stronger effect = lower value 0.947 | S. cerevisiae deletion strains, locus YNL006W, strain LST8, stronger effect = lower value 0.968 | S. cerevisiae deletion strains, locus YNL020C, strain ARK1, stronger effect = lower value 0.968 | S. cerevisiae deletion strains, locus YNL161W, strain CBK1, stronger effect = lower value 0.971 | S. cerevisiae deletion strains, locus YNL183C, strain NPR1, stronger effect = lower value 0.99 | S. cerevisiae deletion strains, locus YNL207W, strain RIO2, stronger effect = lower value 0.968 | S. cerevisiae deletion strains, locus YNL222W, strain SSU72, stronger effect = lower value 0.953 | S. cerevisiae deletion strains, locus YNL307C, strain MCK1 (second series), stronger effect = lower value 0.957 | S. cerevisiae deletion strains, locus YOL078W, strain AVO1, stronger effect = lower value 0.963 | S. cerevisiae deletion strains, locus YOL136C, strain PFK27, stronger effect = lower value 0.968 | S. cerevisiae deletion strains, locus YOR061W, strain CKA2, stronger effect = lower value 0.945 | S. cerevisiae deletion strains, locus YOR119C, strain RIO1, stronger effect = lower value 1.01 | S. cerevisiae deletion strains, locus YOR231W, strain MKK1, stronger effect = lower value 1.03 | S. cerevisiae deletion strains, locus YOR329C, strain SCD5, stronger effect = lower value 0.969 | S. cerevisiae deletion strains, locus YPL031C, strain PHO85, stronger effect = lower value 0.97 | S. cerevisiae deletion strains, locus YPL153C, strain RAD53, stronger effect = lower value 0.968 | S. cerevisiae deletion strains, locus YPL204W, strain HRR25, stronger effect = lower value 0.971 | S. cerevisiae deletion strains, locus YPL209C, strain IPL1, stronger effect = lower value 0.968 | S. cerevisiae deletion strains, locus YPL256C, strain CLN2, stronger effect = lower value 0.995 | S. cerevisiae deletion strains, locus YPR025C, strain CCL1, stronger effect = lower value 0.964 | S. cerevisiae deletion strains, locus YPR106W, strain ISR1, stronger effect = lower value 0.961 | S. cerevisiae deletion strains, locus YPR111W, strain DBF20, stronger effect = lower value 0.958 | S. cerevisiae deletion strains, strain NNK1, stronger effect = lower value 0.959 | S. cerevisiae deletion strains, strain TSCII, stronger effect = lower value 0.958

CN(C)C=Nc1ncccc1OCc1ccc(Cl)c(Cl)c1
inactive: [1] 0.973 | [2] 0.989 | [3] 0.945 | [4] 0.951 | [5] 0.851 | [6] 0.951 | [7] 0.964 | S. cerevisiae deletion strains, locus YGR229C, strain SMI1, stronger effect = lower value 0.967 | [9] 1.04 | [10] 0.959 | [11] 0.951 | [12] 1 | [13] 1.05 | [14] 1 | [16] 1.05 | [17] 0.923 | [18] 0.987 | [19] 0.963 | [20] 0.94 | [22] 0.978 | [23] 0.926 | [25] 0.995 | [26] 0.888 | [27] 0.756
active: [8] 0.47 | [15] 0.722 | [21] 0.788 | [24] 0.563 | [28] 0.878
